The values below come from PubChem BioAssay (NCI).

SMILES strings stand for the structures. “And” between values parts separate entries of the source, which are not always exact repeats. Equal values may be shown once. Compounds without any hit were thinned out: in the full panel of roughly 83,000, 20% have a hit.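 Results are percent growth after 48 hours of single-concentration exposure. 100 means growth as in untreated cells, lower positive values show inhibition; negative values down to -100 show cell death.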 The source made the active and inactive calls. Rule for the calls: active = growth percent below 10; inactive = the rest.

The subject of this assay is MDA-MB-468 breast. The experiment in a line: NCI-60 one-dose screen, 48 h (100 = growth as untreated, 0 = no growth, -100 = all killed). Conditions: 10 µM unless noted.
Turning to `Fc1cc2c(cc1Cl)N(c1ncnc3ccc(-c4cnc5[nH]ncc5c4)cc13)CC2`, the growth is 49.5% (inactive).
Under `COc1ccc(C2=Cn3c(CCC(=O)c4nc5ccccc5[nH]4)nnc3SC2)cc1` stands 77.4% (inactive); under `Nc1cc(Cl)cc2cccnc12`, 92.7% (inactive); under `Cc1cc(C(=O)c2ccccc2)cc(C)c1O`, 111% (inactive).
On to `Nc1nc2ccccc2c2c1S(=O)(=O)c1ccc(Cl)cc1C2=O`, for which the growth is 10.8% (inactive).
`CCc1cccc(C)c1NC(=O)c1sc2nc3c(cc2c1N)C(=O)CCC3`: the growth is 32.5% (inactive).
Under `Clc1ccc(-c2nnc(COc3ccc(C4=NNC(c5ccco5)C4)cc3)o2)cc1` (stereo not given) stands 9.43% (active); under `O=C(O)CN1C(=O)CCC1=O`, 108% (inactive); under `O=C1CN(CCN2CC(=O)N(Cc3ccccc3)C(=O)C2)CC(=O)N1Cc1ccccc1`, 107% (inactive).
Under `CC(C)(C)CC(C)(C)n1nnnc1C(NC12CC3CC(CC(C3)C1)C2)c1ccccc1` (stereo not given) stands 65.7% (inactive); under `CC1=C/C(=C(\c2ccc(N(C)C)cc2)c2ccc([N+](C)(C)C)cc2)C=CC1=[N+](C)C`, 70.6% (inactive).
Under `CCCCC(=O)OCC1OC(n2cnc3c(=S)nc[nH]c32)C(OC(=O)CCCC)C1OC(=O)CCCC` (stereo not given) stands 67.4% (inactive); under `CC(C)n1c2ccc(Br)cc2c2c3c(c4c5ccccc5ccc4c21)C(=O)NC3=O`, 93.5% (inactive); under `O=[N+]([O-])c1ccc(N/N=C/c2cccc3ccccc23)nc1`, 77.2% (inactive).
Turning to `CCN(Cc1ccccc1)c1ccc(C=O)cc1`, the growth is 62.9% (inactive).
Turning to `COc1ccc2sc3c(NCCCN(C)C)nc4ccccc4c3c(=O)c2c1`, the growth was 36.2% (inactive).
Under `O=C(NC1CCN(Cc2ccccc2)CC1)c1cc(-c2ccncc2)nc2ccc(Cl)cc12` stands 12.8% (inactive); under `CCOC(=O)c1nc2c3ccccc3ccn2c1C(=O)OC`, 92.1% (inactive); under `O=C(N/N=C\c1cc(Cl)ccc1O)c1ccncc1`, 36.9% (inactive).
Under `O=C1OCC2=C1C(c1cccc(C(F)(F)F)c1)c1cc3c(cc1N2CCO)OCO3` (stereo not given) stands -5.36% (active); under `CN(C)c1ccc(-c2cc(-c3cccc(NS(C)(=O)=O)c3)nc(N)c2C#N)cc1`, -20.1% (active); under `Cc1cccc(/C=C2\N=C(c3ccccc3)N(c3ccc(S(N)(=O)=O)cc3)C2=O)c1`, 99.2% (inactive).
On to `O=C(O)C(C(=O)O)c1cccc2ccccc12`, for which the growth is 101% (inactive).
Under `COc1ccc(C(=O)Nn2c(NCC(=O)N3c4ccccc4Sc4ccccc43)nnc2-c2ccc(O)cc2)cc1` stands 107% (inactive).
Under `COc1cc(-c2cc(-c3cc(OC)c(OC)c(OC)c3)nc3nc(N)[nH]c(=O)c23)ccc1Oc1ccnc2cc(Cl)ccc12` stands 15.9% (inactive); under `COc1cc(-c2cc3ncccc3c3[nH]c(=O)c4cccnc4c23)cc(OC)c1OC`, -10.5% (active); under `COc1ccc(CCN2CCC(CN(C)Cc3cnn(-c4ccccc4)c3)CC2)cc1`, 19% (inactive).
Under `COc1ccccc1N1CCN(C2=CC(=O)C(C)=C(C)C2=O)CC1` stands 85.8% (inactive); under `COc1cc(/C=C2\C(=O)ON=C2C)cc(OC)c1OC`, 107% (inactive).
`C[N+]1=C(/C=C\C=C\c2ccccc2)C(C)(C)c2ccccc21`: the growth was -14.9% (active).
Under `CN(C)CCCN1c2ccccc2Sc2ccc(Cl)cc21` stands 9.1% (active) and 105% (inactive) and 77.4% (inactive); under `Nc1c(C(=O)Nc2cccc(Br)c2)sc2nc3c(cc12)C(O)CCC3` (stereo not given), 29.8% (inactive).
Under `CNC(=O)c1cc(Oc2ccc3nc(NC(=O)Nc4cc(C(F)(F)F)cc(C(F)(F)F)c4)sc3c2)ccn1` stands -31.1% (active); under `O=C(Nc1ccc2ccccc2c1)c1cc2ccccc2cc1O`, 123% (inactive).
Under `Cc1ccccc1Nc1n[nH]c(Cc2ccccc2)n1` stands 104% (inactive); under `O=S(=O)(O)C(C(I)I)S(=O)(=O)O`, 95.9% (inactive); under `CCOC(=O)c1sc(-c2ccc(OS(=O)(=O)c3ccc(C(C)(C)C)cc3)c(C=O)c2)nc1C`, 1.65% (active).
Consider `C#Cc1nc(C(=O)NCCC(=O)Nc2ccc(NC(=O)c3ccc(/C=C/C(=O)c4nccn4C)cc3)cc2)cs1`, for which the growth is 20.6% (inactive).
Under `COc1ccc2c(c1)nnn1c3ncccc3c(N=O)c21` stands -87.8% (active); under `CCCCOc1c(N)cccc1C(=O)OCCN(CC)CC`, 112% (inactive).
